# DAX1 inh-1 – DAX1 (NR0B1) inhibitors, primary screen, cell-based, HEK293, Gal4-DAX1, luciferase luminescence. Nuclear receptor subfamily 0 group B member 1 (Homo sapiens), P51843. HEK293 Gal4-DAX1 luciferase reporter. inhibition, % at 6.75 µM. 340,000 compounds, 0.99% hits;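 active = inhibition above the mean over all tested compounds plus 3 SD, cut at about 4.2% in these data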;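 also: inhibition shows as a rise in luminescence from relieved DAX1 repression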
# ssDAF-12 act – S. stercoralis DAF-12 nuclear receptor activators, primary screen, cell-based, luminescence, HEK293, GRIP1 co-expression, lit1-tk-luc; Nuclear hormone receptor DAF-12 (Strongyloides stercoralis); HEK293 ssDAF-12/GRIP1 lit1-tk-luc reporter; % of 3 µM dafachronic acid response; activation, % at 6.8 µM; 370,000 compounds, 1% hits; AID 652126, 2013;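 active = activation above the mean over all tested compounds plus 3 SD, cut at about 0.9% in these data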
# hcDAF-12 act – H. contortus DAF-12 nuclear receptor activators, primary screen, cell-based, luminescence, HEK293, lit1-tk-luc reporter | HEK293 hcDAF-12 lit1-tk-luc reporter; 0% DMSO, 100% Δ7-dafachronic acid | activation, % at 6.8 µM | 370,000 compounds, 1.4% hits;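 active = activation above the mean of all tested compounds plus 3 SD, cut at about 5.5% in these data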
# DAX1 inh-2 – DAX1 (NR0B1) inhibitors on StAR promoter, primary screen, cell-based, luminescence, SF-1 (NR5A1), full-length DAX-1; HEK293T StAR-luciferase reporter, SF-1/DAX-1 repression relief; inhibition, % at 6.8 µM; 370,000 compounds, 1.1% hits; AID 652010, 2013;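 active = inhibition above the mean over all tested compounds plus 3 SD, cut at about 3.6% in these data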;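 also: higher inhibition means more luminescence from relief of DAX-1 repression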
# hgDAF12 agonist – H. glycines DAF-12 receptor agonists, primary screen, cell-based, luminescence, HEK293, GAL4 fusion, UAS-luciferase. Nuclear hormone receptor DAF-12 (Heterodera glycines), GAL4 fusion. HEK293 GAL4-hgDAF12 UAS-luciferase reporter, agonist luminescence; normalized to butyrate control. activation, % at 6.8 µM. 370,000 compounds, 1.8% hits. AID 687014, 2013;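 active = activation above a cutoff set at the mean of all screened compounds plus 3 SD, cut at about 10% in these data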
# hgDAF12 ag – H. glycines DAF-12 receptor agonists, confirmation, cell-based, luminescence, HEK293, GAL4-LBD fusion; activation, % at 6.8 µM; HEK293 GAL4-hgDAF12 luciferase reporter, agonist mode; percent of butyrate response; 3,300 compounds, 80% hits; shares compounds with hgDAF12 agonist;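 active = mean activation over triplicate wells above the hit cutoff derived from the earlier primary screen, cut at about 11% in these data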
# LXRb DAF12 ctr – LXR agonists, Gal4 luciferase reporter, confirmation, counter-screen for hgDAF-12 agonist project, cell-based, luminescence, HEK293, H. glycines campaign; shares compounds with hgDAF12 agonist; 24 h; activation, % at 6.8 µM; 3,300 tested, under 10 active; AID 743051, 2013;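 active = mean activation of the triplicate above a set limit carried over from the primary screen, none filed active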
# Target sequence (P55055 whole entry, looked up, the tested form may be a part): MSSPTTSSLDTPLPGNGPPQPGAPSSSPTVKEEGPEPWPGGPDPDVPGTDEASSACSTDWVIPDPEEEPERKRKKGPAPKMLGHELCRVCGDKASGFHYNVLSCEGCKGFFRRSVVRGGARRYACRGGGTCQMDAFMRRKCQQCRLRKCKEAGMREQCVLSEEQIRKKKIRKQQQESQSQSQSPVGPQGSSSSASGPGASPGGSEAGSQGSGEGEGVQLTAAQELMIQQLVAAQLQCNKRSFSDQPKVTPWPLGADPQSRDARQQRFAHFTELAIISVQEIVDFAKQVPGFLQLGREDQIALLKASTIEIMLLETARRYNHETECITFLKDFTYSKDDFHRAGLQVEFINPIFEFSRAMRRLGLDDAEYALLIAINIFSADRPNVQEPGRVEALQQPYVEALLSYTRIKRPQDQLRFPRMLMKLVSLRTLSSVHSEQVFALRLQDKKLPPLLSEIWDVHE
# Numbers stand for hits; 0 = inactive; - = no result shown. An excerpt weighted towards active compounds, which were near 4.1% of everything screened.
SMILES,DAX1 inh-1,ssDAF-12 act,hcDAF-12 act,DAX1 inh-2,hgDAF12 agonist,hgDAF12 ag,LXRb DAF12 ctr
CCCn1cc(NC(=O)c2cc(-c3ccccc3)on2)cn1,0,0,0,0,22,20,0
Cc1ccc(N2CC(=O)N(NC(=O)CN3CCN(c4ccccc4)CC3)CC2=O)cc1,0,0,0,0,0,-,-
COC(=O)[C@]12C[C@H](CC(=O)NCc3cccc(C(F)(F)F)c3)C(=O)N(Cc3ccco3)C1=C[C@H](C1CCCC1)O[C@@H]2C,-,0,0,0,0,-,-
Cc1ccc(NC(=O)c2cc(-c3ccccc3)nn2-c2ccccc2)cc1,0,0,0,0,0,-,-
Cc1ccc(Nc2ncnc3ccccc23)cc1,0,0,0,0,14,0,0
O=c1c(-c2cccnc2)nc2ccccc2n1C(c1ccccn1)c1nc2ccccc2[nH]1 (stereo not given),-,0,0,0,0,-,-
O=C(N/N=C\C=C\c1ccco1)c1cc(-c2ccc3ccccc3c2)n[nH]1,0,0,0,0,16,0,0
O=C(CSc1ccc2c(c1)OCCO2)Nc1ccc2c(c1)OCO2,0,-,-,-,-,-,-
CCN(CC(=O)Nc1c(F)cccc1F)C(=O)c1ccc2c(=O)n3c(nc2c1)CCC3,0,0,0,0,16,0,0
Cc1ccc(NC(=O)c2cc(F)c(F)cc2Cl)nc1,0,0,0,0,17,11,0
NC(=O)NCCC1=CCCCC1,0,0,0,0,0,-,-
COc1cc(C(=O)N/C(=C\c2cn(S(=O)(=O)N(C)C)c3ccccc23)C(=O)NCCCO)cc(OC)c1OC,0,0,0,0,0,-,-
COCC1CCN(Cc2nc(-c3cccs3)no2)C1 (stereo not given),-,0,0,0,22,0,0
Cc1[nH]nc2c1C(c1ccc(F)cc1)N(Cc1ccccc1)C2=O (stereo not given),-,0,0,0,0,-,-
Cc1ccc(C2(C)NC(=O)N(CC(=O)Nc3ccc(-c4nc5ccc(C)cc5s4)cc3)C2=O)cc1 (stereo not given),0,1.1,0,0,24,12,0
Cc1cc(C)cc(NC(=O)N2CCc3ccccc3C2)c1,0,0,0,0,0,-,-
C[N+](C)(C)CC(=O)N1CCN(c2ccc3ccccc3n2)CC1,0,0,0,0,0,-,-
O=C(NN/C(=N/S(=O)(=O)c1ccc(Cl)cc1)c1ccccc1)c1ccc(O)cc1,0,0,0,0,16,0,0
Brc1ccc2nc(-c3ccc(CN4CCC5(CC4)CNc4ccccc45)cc3)c(-c3ccccc3)nc2c1,-,0,0,0,0,-,-
C(=N\N=C\c1cccs1)/c1cccs1,0,0,0,3.9,14,15,0
O=C(NC1CCCCN(Cc2ccc(Cl)cc2)C1=O)c1ccccn1 (stereo not given),-,0,0,0,0,-,-
c1ccc(-n2nc3c(ccc4cnnc43)[nH]2)cc1,0,0,5.7,0,19,12,0
S=c1[nH]c(-c2ccccc2)cn1/N=C/c1cccs1,0,0,5.6,0,14,0,0
O=C(Nc1ccccc1C(F)(F)F)O[C@@H]1CC[C@@]23CCCN2C(=O)CCC[C@H]3C1,-,0,0,-,0,-,-
CC(C)(C)CC(=O)O/N=C(\N)c1ccccn1,0,0,6.3,0,14,13,0
Cc1cc(Cl)ccc1OCC(=O)N/N=C/c1ccc[nH]1,-,0,0,-,0,-,-
c1ccc(CSc2ccc(-c3ccco3)nn2)cc1,0,0,0,0,15,15,0
C=CCn1c(SCC(=O)NCCCC)nc2scc(-c3ccco3)c2c1=O,0,0,0,0,0,-,-

# Bioassay records: PubChem BioAssay, The Scripps Research Institute Molecular Screening Center
